# Sampled rows, rich in hits. Any-hit rate of the full collection: about 7.4%.
# NPC1 promoter act: activates the NPC1 promoter | Potency, µM (top dose mostly 9.22 µM), inactives show at the highest dose activation, hits mostly activators | 320,000 tested, 2.4% active | AID 485313 | Huh7 NPC1 promoter luciferase reporter, 24 h; note: % of control where 0% means no effect; nearly all actives have a fitted effect of over 60% in size
#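 Readout is luciferase luminescence, reflecting NPC1 promoter activation in stably transfected Huh7 cells after 24 h compound exposure at 37 °C in reduced-serum medium with 10% FBS.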
# FLuc counter: firefly luciferase modulation, counter-screen for miR-21 project; P08659; purified FLuc, Km substrates, luminescence inhibition; 360,000 tested, 6.9% active; Potency, µM (series often up to 57.5 µM), without a hit: at the top dose activity change, negative = inhibition, actives largely listed as inhibitors;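 note: plate controls were vehicle for no effect and reference inhibitor for full effect; nearly all actives have a fitted effect of over 55% in size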
# Target sequence (P08659 whole entry, looked up): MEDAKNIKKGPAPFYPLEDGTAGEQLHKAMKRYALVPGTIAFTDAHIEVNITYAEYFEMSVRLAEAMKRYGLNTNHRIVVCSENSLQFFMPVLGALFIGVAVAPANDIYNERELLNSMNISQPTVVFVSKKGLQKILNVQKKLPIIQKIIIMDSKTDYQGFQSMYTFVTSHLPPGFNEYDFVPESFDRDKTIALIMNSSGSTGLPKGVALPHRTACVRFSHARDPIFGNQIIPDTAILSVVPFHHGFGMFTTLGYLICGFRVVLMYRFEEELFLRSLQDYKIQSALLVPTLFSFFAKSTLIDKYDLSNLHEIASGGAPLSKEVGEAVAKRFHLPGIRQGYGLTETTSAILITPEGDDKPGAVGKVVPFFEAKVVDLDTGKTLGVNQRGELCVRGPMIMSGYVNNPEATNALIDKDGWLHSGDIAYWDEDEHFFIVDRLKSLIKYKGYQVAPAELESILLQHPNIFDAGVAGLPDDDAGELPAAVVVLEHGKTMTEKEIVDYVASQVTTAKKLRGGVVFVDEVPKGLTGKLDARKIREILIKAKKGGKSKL
#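 Purified P. pyralis luciferase (10nM final) with 10uM D-luciferin and 10uM ATP (Km levels) in 50mM Tris acetate pH 7.5, 10mM Mg acetate, 0.01% Tween-20, 0.05% BSA; qHTS 6-point titration, ~60 µM downward; luminescence read.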
# ELG1 genotoxic: induces genotoxicity in HEK293T cells with luciferase-tagged ELG1 | HEK293T ELG1-luciferase reporter, luminescence, 16 h | Potency, µM (highest dose often 46 µM), for inactives: at the top dose activity change, positive = activation, hits mostly activators | 330,000 tested, 1.3% active; note: % of control where 0% means no effect; nearly all actives have a fitted effect of over 60% in size
#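 ELG1-luciferase HEK293T cells, 2,000/well; compound pinned in; 16 hr, 37 °C, 5% CO2; ONE-Glo, 30 min RT; luminescence on CCD imager.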
# Rab9 prom act: activates the Rab9 promoter. Huh7 Rab9 promoter-luciferase reporter, luminescence, 24 h. Potency, µM (top dose mostly 9.22 µM), for the others: top-dose activation, negative = inhibition, hits mostly activators. 320,000 tested, 2.8% active; note: % of control where 0% means no effect; nearly all actives have a fitted effect of over 60% in size
#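 Huh7 cells stably carrying Rab9 promoter–luciferase reporter, plated 1500 cells/well, compound added after 2 h and incubated 24 h at 37 °C; luciferase luminescence then read after 10 min with detection reagent.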
# SMN2 splice enh: enhancers of SMN2 splice variant expression | HEK293 SMN2-luciferase splicing reporter, luminescence, 30-36 h | Potency, µM (highest dose often 46.1 µM), without a hit: top-dose activity change, positive = activation, usual class: activators | 210,000 tested, 2.8% active; note: % of control where 0% means no effect; nearly all actives have a fitted effect of over 55% in size
#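 HEK293 cells carry an SMN2 […]–luciferase reporter in which exon 7 inclusion puts luciferase in frame. Cells were plated 10-12 h before compound addition, then incubated 30-36 h at 37C. ONE-Glo luminescence was read; sodium butyrate at 4.5 mM final served as control.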
# * marks the source's active call; other numbers are inactive results; ? = inconclusive; · = no result given; [ ] = remark or other dose. Calls come from the whole dose curve; as a rule, active = well fitted curve in the direction sought with a large enough effect; inconclusive = small, poorly fitted or top-dose-only effect, or another doubt; inactive = no such curve, though single readings can be large; an effect the other way counts as inactive or inconclusive. Potency is the fitted concentration of half-maximal effect.
SMILES,NPC1 promoter act,FLuc counter,ELG1 genotoxic,Rab9 prom act,SMN2 splice enh
CCCCOc1ccc(-c2nnn(CCC(=O)N3CCOCC3)n2)cc1,?,12µM*,?,?,-20%
CCn1c(SCC(=O)Nc2ccc3c(c2)oc2ccccc23)nnc1-c1ccc(N)cc1,-5%,2.7µM*,-9%,4%,-13%
Cc1nc(N)nc(Nc2ccc(C#N)cc2)c1Br,-1%,0%,1%,-5%,·
COc1ccc(C(=O)c2oc3nc(C)cc(C)c3c2N)cc1,0%,12µM*,1%,18%,-9%
COc1ccc(C=O)cc1OC(=O)N1CCOCC1,0%,1%,2%,-7%,·
O=C(CC(SCCO)c1ccc2c(c1)OCO2)c1cccs1 (configuration not stated),?,13µM*,?,4µM*,24%
Cc1cccc(C(=O)N2c3ccccc3C(=O)OC2c2ccc3c(c2)OCO3)c1 (configuration not stated),17%,-11%,6%,4%,?
CCCCn1nc(NC(=O)c2cccs2)c2cc3ccccc3nc21,-2%,24µM*,-8%,18%,·
O=C(CCNS(=O)(=O)c1ccccc1)NNC(=O)c1cccc(Cl)c1,·,·,2%,·,·
O=c1c2cc(-c3ccccc3)sc2ncn1/N=C/c1ccco1,?,8.5µM*,?,3.5µM*,10%
O=S(=O)(c1ccc(-c2csc(=Nc3ccc(F)cc3)n2CCCCCCO)cc1)N1CCCC1,·,-8%,·,·,-91%
CC(C)(C)c1ccc(C(=O)NCc2nnc(SCC(=O)NCc3ccco3)o2)cc1,3%,19µM*,7%,2%,·
CCCc1nc(Nc2nc3ccccc3o2)nc(C)c1C(=O)OCC,?,2.7µM*,?,1.8µM*,?
O=C(Nc1ccc(S(=O)(=O)NC2=NCCCCC2)cc1)c1ccc(Cl)cc1Cl,0%,?,?,-2%,·
COc1ccc(OCC(=O)O/N=C(\N)Cc2cccs2)cc1,6%,?,5%,3%,-7%[1.84 µM]
COCCn1c(C(F)(F)F)ccc(NC(=O)c2ccccc2)c1=O,1.4µM*,7.6µM*,7.3µM*,1.3µM*,·
COCCNc1cc(-c2ccccc2C(F)(F)F)ncn1,·,·,·,·,-9%
Cc1ccccc1Nc1nc(N)nc(CSc2nnnn2C)n1,3.5µM*,?,?,2.5µM*,13µM*
C=CCn1c(C)cc(C(=O)CSc2nnc(Cc3ccccc3)o2)c1C,14%,15µM*,1%,7%,-7%
O=C(Nc1cccc(F)c1)Nc1cnccn1,6%,-9%,2%,23%,·
C/C(=N\NC(=O)c1c(Br)c(C)nn1C)c1cccc(NC(=O)c2ccccc2F)c1,2%,?,0%,0%,9%
N#C/C(=C/c1ccncc1)c1nc2ccccc2c(=O)[nH]1,-2%,?,-1%,-8%,·
COC(=O)c1cc2sc(C)cc2n1CC(=O)Nc1cccc(SC)c1,·,-7%,·,·,-7%
CC(/C=N/NC(=O)c1cccs1)=C\c1ccccc1,1µM*,2.1µM*,8%,0.79µM*,4µM*
O=C(NC1CCCC1)c1noc2c1CCCCC2,?,?,14µM*,?,10µM*
SMILES,NPC1 promoter act,FLuc counter,ELG1 genotoxic,Rab9 prom act,SMN2 splice enh
COc1ccc(NC(=O)C2=C(C)C(=O)OC23CCN(C(C)C)CC3)cc1Cl,·,-4%,·,·,·
COc1ccc([N+](=O)[O-])cc1NC(=O)CCN1CCOCC1,-4%,-1%,0%,-5%,·
CCc1ccccc1NC(=O)COc1ccc(N2CC(C(N)=O)CC2=O)cc1 (configuration not stated),0%,1%,1%,-6%,·
O=C(NCCOc1ccc(Cl)cc1)c1ccco1,-3%,-10%,3%,6%,·
COC(=O)C[C@H]1c2ccccc2[C@H]2C(=C[C@@H](C)[C@H]3C(=O)N(O)C(=O)[C@H]32)N1C(=O)OC,·,·,·,·,2%[9.22 µM]
Cc1cc(=O)[nH]c(N/N=C/c2ccc(N(C)C)cc2)n1,8%,?,9%,0%,·
Cc1ccc2nc(NCc3ccccc3)c3nnnn3c2c1,·,-1%,·,·,·
COc1ccc(C(=O)N(Cc2ccccc2)c2cccc(C)c2)cc1,?,-1%,15µM*,?,·
COc1ccc(OCC(O)COc2ccc(C(=O)O)cc2)cc1 (configuration not stated),3%,15µM*,3%,-3%,10%
O=C(Nc1ccc(Br)cn1)c1cccc(S(=O)(=O)N2CCCC2)c1,·,·,-3%,·,·
COc1ccccc1NC(=O)Cn1c(=O)n(CCc2c[nH]c3ccccc23)c(=O)c2cccnc21,-1%,?,-1%,0%,6%
COc1ccc(CNC(=O)c2csc(Cc3ccccc3)n2)cc1,4%,19µM*,7%,19%,?
O=C(O)CCC(=O)N1CCN(c2ccccn2)CC1,-2%,3%,-1%,10%,2%
O=C(OCC(=O)c1ccc(Cl)s1)c1ccccn1,0%,7.6µM*,-1%,0%,5%
O=C(O)CN1C(=O)/C(=C\c2cccc(OCc3ccccc3F)c2)SC1=S,8%,21µM*,5%,-3%,·
COc1ccc(Cl)cc1NC(=O)CN(C)C(=O)c1ccc2c(c1)OCCO2,0%,-3%,-2%,-1%,·
Cc1ccc(NC(=O)c2cccc(NC(=O)CC3SC(N4CCCCC4)=NC3=O)c2)nc1 (configuration not stated),12%,11µM*,0%,29%,·
CC1(C)CC(NC(=O)CCc2nnc(CCCCc3ccccc3)o2)CCO1 (configuration not stated),-7%,-2%,-4%,-10%,·
Fc1ccc(Nc2ccc(-c3ccc(F)cc3)nn2)cc1,?,5.4µM*,12%,3.2µM*,·
Cc1ccc(NC(=O)Nc2nnc(SCC(=O)N3CCC(C)CC3)s2)cc1,·,19µM*,·,·,·
COc1ccc2oc(=O)c(C(=O)Nc3cccc(C(=O)O)c3)cc2c1,·,-101%,·,·,0.79µM*
COc1ccccc1C(=O)Nc1ccc(OCC(=O)N2CCCCC2C)cc1 (configuration not stated),-5%,12µM*,1%,0%,·
Cn1ccs/c1=N\C(=O)Nc1cccc(Cl)c1,0.89µM*,7.6µM*,5.2µM*,0.71µM*,·
COc1ccc(NC(=O)N2CCCC3(CCN(C(=O)c4cccn4C)CC3)C2)cc1,·,·,·,·,4%
COc1ccc(/C=C2/C(=O)N(c3c(F)c(F)c(F)c(F)c3F)N=C2C)cc1,2%,?,13%,-2%,·
CSc1ccccc1NC(=O)Nc1cccc(Cl)c1Cl,0%,2%,2%,1%,12%

# Screens (PubChem BioAssay)
